# Assay results taken from PubChem BioAssay (NCATS).
# Inconclusive results are not listed. Activity calls are given as the source filed them. Unless noted, calls come from the whole dose curve; as a rule, active = well fitted curve in the direction sought with a large enough effect; inconclusive = small, poorly fitted or top-dose-only effect, or another doubt; inactive = no such curve, though single readings can be large; an effect the other way counts as inactive or inconclusive.
# Columns and labels:
# [1] = molecular target: Glucocorticoid receptor (Homo sapiens) (UniProt P04150); assay: qHTS assay for small molecule agonists of glucocorticoid receptor signaling (AID 588532; active = well fitted curve in the direction sought with a large enough effect in the signal ratio, with a control signal flat; the % refers to the signal ratio;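 note: 100% = dexamethasone at 0.1 µM and 0% = DMSO only wells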); settings: HeLa MMTV-bla, beta-lactamase ratio, agonist, 18 h; stronger effect = higher value; percent of dexamethasone control, DMSO zero
# Glucocorticoid receptor (Homo sapiens), sequence (P04150 whole entry, looked up): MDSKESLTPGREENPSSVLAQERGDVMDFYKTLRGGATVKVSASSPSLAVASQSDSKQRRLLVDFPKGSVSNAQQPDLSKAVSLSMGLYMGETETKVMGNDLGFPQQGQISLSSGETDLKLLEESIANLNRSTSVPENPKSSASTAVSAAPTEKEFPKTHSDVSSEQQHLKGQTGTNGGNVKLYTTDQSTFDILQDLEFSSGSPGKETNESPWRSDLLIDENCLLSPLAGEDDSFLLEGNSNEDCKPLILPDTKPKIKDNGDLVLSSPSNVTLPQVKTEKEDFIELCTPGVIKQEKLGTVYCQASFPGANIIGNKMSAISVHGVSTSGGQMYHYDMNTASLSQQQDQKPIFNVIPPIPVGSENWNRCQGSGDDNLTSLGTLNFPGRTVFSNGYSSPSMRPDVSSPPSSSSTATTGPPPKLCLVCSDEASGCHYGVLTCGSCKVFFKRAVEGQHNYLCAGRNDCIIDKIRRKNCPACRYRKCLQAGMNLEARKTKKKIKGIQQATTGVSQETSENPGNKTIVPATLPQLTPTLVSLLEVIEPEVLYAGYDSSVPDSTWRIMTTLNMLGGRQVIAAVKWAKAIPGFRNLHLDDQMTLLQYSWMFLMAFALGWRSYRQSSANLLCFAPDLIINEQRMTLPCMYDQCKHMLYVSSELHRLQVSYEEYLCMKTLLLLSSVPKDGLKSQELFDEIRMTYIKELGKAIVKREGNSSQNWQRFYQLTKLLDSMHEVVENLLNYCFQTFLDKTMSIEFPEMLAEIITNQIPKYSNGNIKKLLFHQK
# Outline: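 Using MMTV-bla HeLa cells in medium with 1% stripped FBS and 25 mM HEPES, compounds were titrated and incubated overnight-length (18 h). Beta-lactamase cleavage of CCF4 was quantified by dual-emission fluorescence.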
# [2] = molecular target: Glucocorticoid receptor (Homo sapiens) (UniProt P04150); assay: qHTS assay for small molecule antagonists of glucocorticoid receptor signaling (AID 588533; active = well fitted inhibition curve with a large enough effect in the signal ratio, with a control signal flat, not every such curve was filed as active; the % refers to the signal ratio;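 note: cells stimulated with 2 nM dexamethasone as agonist; % is set by controls: 0 for no effect and ±100 for the full control effect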); settings: HeLa MMTV-bla, GRE beta-lactamase ratio, antagonist mode, 18 h; series mostly up to 76.8 µM
# Outline: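 Antagonist-mode qHTS: compound titrations added to GRE-bla HeLa cells, then dexamethasone 2 nM final; 18 h, 37 C. CCF4 FRET fluorescence normalized to dexamethasone and DMSO; IC50 from Hill fit.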
# [3] = qHTS assay for small molecule antagonists of peroxisome proliferator-activated receptor delta signaling (AID 588535; active = well fitted inhibition curve with a large enough effect in the signal ratio, with a control signal flat, not every such curve was filed as active; the % refers to the signal ratio;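 for max response: cells co-treated with a PPAR-delta agonist as stimulator during compound exposure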); settings: HEK293T PPARd-UAS-bla, beta-lactamase FRET ratio, 18 h; 460 nm channel
# Outline: (§1)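 Antagonist-mode qHTS using GeneBLAzer PPAR-delta-UAS-bla HEK293T cells; compound exposure 18 hrs at 37 C over a titration. Ratiometric CCF4 fluorescence at 460/530 nm; concentration-response points fitted to the Hill equation.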
# [4] = molecular target: Peroxisome proliferator-activated receptor delta (Homo sapiens) (UniProt Q03181); assay: as above; settings: HEK293T PPARd-UAS-bla, beta-lactamase FRET ratio, 18 h; series mostly up to 76.7 µM
# Peroxisome proliferator-activated receptor delta (Homo sapiens), sequence (Q03181 whole entry, looked up): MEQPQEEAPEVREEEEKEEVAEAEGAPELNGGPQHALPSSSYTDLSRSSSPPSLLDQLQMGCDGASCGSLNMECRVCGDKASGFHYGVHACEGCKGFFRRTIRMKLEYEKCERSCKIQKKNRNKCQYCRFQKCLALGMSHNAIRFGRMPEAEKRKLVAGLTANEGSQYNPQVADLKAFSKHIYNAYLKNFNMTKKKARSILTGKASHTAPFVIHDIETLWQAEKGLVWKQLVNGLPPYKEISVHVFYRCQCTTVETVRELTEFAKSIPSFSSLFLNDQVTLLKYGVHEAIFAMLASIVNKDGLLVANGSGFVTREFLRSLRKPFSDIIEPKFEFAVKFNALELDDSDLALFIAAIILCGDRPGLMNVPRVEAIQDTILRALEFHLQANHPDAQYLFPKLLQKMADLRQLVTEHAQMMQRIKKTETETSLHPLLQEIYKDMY
# Outline: as §1
# [5] = molecular target: Peroxisome proliferator-activated receptor gamma (Homo sapiens) (UniProt P37231); assay: qHTS assay for small molecule agonists of peroxisome proliferator-activated receptor gamma signaling (AID 588536; active = well fitted curve in the direction sought with a large enough effect in the signal ratio, with a control signal flat, not every such curve was filed as active; the % refers to the signal ratio;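 note: 0% = DMSO basal wells and 100% = rosiglitazone at 2 µM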); settings: HEK293 PPARg-UAS-bla, beta-lactamase ratio, 16 h, percent of rosiglitazone response, DMSO as zero; series mostly up to 76.7 µM
# Peroxisome proliferator-activated receptor gamma (Homo sapiens), sequence (P37231 whole entry, looked up): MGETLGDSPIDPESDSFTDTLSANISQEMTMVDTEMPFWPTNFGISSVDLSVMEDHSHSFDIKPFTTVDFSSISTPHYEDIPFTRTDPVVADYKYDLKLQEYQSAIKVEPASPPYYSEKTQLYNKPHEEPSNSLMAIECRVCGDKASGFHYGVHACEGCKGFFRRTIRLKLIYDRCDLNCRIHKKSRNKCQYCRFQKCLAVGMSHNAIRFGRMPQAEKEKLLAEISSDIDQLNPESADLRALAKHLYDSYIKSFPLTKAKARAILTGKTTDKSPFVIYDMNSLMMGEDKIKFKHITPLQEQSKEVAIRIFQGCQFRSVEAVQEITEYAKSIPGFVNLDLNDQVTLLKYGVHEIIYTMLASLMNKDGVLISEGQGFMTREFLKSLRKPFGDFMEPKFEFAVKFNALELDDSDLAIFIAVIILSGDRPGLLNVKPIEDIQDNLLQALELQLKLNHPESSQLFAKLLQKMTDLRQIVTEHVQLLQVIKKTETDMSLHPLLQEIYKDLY
# Outline: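 Using GeneBLAzer HEK293 cells, response was quantified by CCF4 fluorescence and normalized between basal DMSO (0%) and rosiglitazone 2 uM (100%); curves yielded half-maximal stimulation concentration and efficacy.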
# [6] = molecular target: Vitamin D3 receptor (Homo sapiens) (UniProt P11473); assay: qHTS assay for small molecule agonists of vitamin D receptor signaling (AID 588543; calls by dose curve;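 note: 0% = DMSO basal and 100% = reference agonist control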); settings: HEK293T VDR-UAS-bla, beta-lactamase ratio, 16 h; series mostly up to 76.8 µM
# Vitamin D3 receptor (Homo sapiens), sequence (P11473 whole entry, looked up): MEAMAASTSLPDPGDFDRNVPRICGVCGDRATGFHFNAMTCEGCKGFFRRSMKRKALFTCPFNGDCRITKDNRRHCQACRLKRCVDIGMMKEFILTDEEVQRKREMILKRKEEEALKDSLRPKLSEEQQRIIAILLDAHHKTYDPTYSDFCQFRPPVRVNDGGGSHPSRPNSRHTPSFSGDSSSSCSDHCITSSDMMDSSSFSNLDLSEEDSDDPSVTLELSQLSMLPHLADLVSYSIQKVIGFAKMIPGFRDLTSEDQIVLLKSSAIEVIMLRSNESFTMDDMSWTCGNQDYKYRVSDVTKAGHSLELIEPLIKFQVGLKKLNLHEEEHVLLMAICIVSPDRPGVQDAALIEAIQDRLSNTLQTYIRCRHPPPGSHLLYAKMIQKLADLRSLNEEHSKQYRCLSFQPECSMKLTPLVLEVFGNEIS
# Outline: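 Reporter cells (HEK293T, VDR-UAS-bla) were seeded in medium with 2% charcoal-stripped serum and incubated 5 h, then compounds in concentration series were added for 16 h at 37 °C. Stimulation was scaled between DMSO basal and 50 nM 1α,25-dihydroxyvitamin D3.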
# [7] = qHTS assay for small molecule agonists of retinoid X receptor alpha signaling (AID 588544; calls by dose curve;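 for activation: 0% = DMSO basal wells and 100% = reference agonist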); settings: HEK293T RXRa-UAS-bla, beta-lactamase reporter, 18 h; 530 nm emission
# [8] = molecular target: Retinoic acid receptor RXR-alpha (Homo sapiens) (UniProt P19793); assay: as above; settings: HEK293T RXRa-UAS-bla, beta-lactamase reporter, 18 h; series mostly up to 76.7 µM
# Retinoic acid receptor RXR-alpha (Homo sapiens), sequence (P19793 whole entry, looked up): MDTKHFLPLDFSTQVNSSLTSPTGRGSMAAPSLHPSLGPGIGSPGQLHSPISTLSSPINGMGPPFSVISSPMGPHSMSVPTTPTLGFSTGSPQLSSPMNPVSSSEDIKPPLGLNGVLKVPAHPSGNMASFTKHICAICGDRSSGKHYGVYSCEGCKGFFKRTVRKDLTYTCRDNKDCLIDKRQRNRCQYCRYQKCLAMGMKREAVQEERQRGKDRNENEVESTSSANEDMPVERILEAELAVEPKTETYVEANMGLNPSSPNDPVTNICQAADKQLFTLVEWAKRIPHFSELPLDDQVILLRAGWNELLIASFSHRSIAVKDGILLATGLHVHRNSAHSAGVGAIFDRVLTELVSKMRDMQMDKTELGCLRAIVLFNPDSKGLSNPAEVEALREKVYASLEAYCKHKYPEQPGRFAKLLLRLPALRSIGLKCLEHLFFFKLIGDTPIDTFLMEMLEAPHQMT
# [9] = qHTS assay for small molecule antagonists of retinoid X receptor alpha signaling (AID 588546; active = well fitted inhibition curve with a large enough effect in the signal ratio, with a control signal flat, not every such curve was filed as active; the % refers to the signal ratio;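 note: cells stimulated with 9-cis-retinoic acid as agonist; % is set by controls: 0 for no effect and ±100 for the full control effect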); settings: HEK293T RXRa-UAS-bla, beta-lactamase ratio, antagonist mode; measured here: W530 green channel, cytotoxicity proxy
# Outline: (§2)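 Beta-lactamase reporter inhibition, read as CCF4 fluorescence ratio (ex 405, em 460/530 nm) after 2 h at RT. HEK293T UAS-bla cells, 2500/well, were stimulated with 9-cis-RA at 500 or 100 nM final alongside test compound for 18 h at 37 C.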
# [10] = molecular target: Retinoic acid receptor RXR-alpha (Homo sapiens) (UniProt P19793); assay: as above; settings: HEK293T RXRa-UAS-bla, beta-lactamase ratio, antagonist mode
# Outline: as §2
# [11] = qHTS assay for small molecule activators of the p53 signaling pathway (AID 651743; active = well fitted activation curve with a large enough effect in the signal ratio, not every such curve was filed as active; the % refers to the signal ratio; note: % of control where 0% means no effect); settings: HCT-116 p53RE-bla, beta-lactamase FRET ratio, 16 h; activation: stronger effect = higher value
# Outline: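 A beta-lactamase reporter under p53 response element control, stably carried by HCT-116 cells, reported pathway activation. Test compounds were applied for 16 hours at 37 C, and fluorescence was measured 2 hours after adding the B/G FRET substrate.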
# [12] = qHTS assay for environmental chemicals that activate the Aryl hydrocarbon Receptor (AhR) signaling pathway (AID 651777); settings: 1A2-DRE human hepatoma cells, luciferase, 24 h; activation: stronger effect = higher value; note: % of control where 0% means no effect; nearly all actives have a fitted effect of over 15% in size
# Outline: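 Concentration–response screening used 1,200 1A2-DRE cells per well, 24 hr compound exposure (37 C, 5% CO2), and One-Glo luminescence as the AhR-driven CYP1A2 reporter signal.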
# [13] = molecular target: Peroxisome proliferator-activated receptor alpha (Homo sapiens) (UniProt Q07869); assay: qHTS assay for small molecule agonists of the peroxisome proliferator-activated receptor alpha (PPARalpha) signaling pathway (AID 651778); settings: PathHunter PPARalpha complementation, chemiluminescence, 6 h; max response: stronger effect = higher value; note: potency is the fitted concentration of half-maximal effect; for max response: % of control where 0% means no effect
# Peroxisome proliferator-activated receptor alpha (Homo sapiens), sequence (Q07869 whole entry, looked up): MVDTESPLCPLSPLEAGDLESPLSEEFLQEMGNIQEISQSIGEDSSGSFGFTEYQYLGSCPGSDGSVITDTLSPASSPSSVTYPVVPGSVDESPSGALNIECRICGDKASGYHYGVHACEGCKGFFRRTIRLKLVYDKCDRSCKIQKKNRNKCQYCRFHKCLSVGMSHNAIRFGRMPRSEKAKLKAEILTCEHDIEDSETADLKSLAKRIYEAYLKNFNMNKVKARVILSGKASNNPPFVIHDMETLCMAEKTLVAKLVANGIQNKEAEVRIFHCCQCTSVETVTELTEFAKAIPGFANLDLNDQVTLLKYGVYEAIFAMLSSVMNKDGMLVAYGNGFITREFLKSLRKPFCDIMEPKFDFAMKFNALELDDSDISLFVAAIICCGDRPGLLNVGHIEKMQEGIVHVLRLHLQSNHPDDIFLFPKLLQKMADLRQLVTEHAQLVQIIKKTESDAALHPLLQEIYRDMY
# Outline: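 Chemiluminescence from complemented enzyme reported PPARalpha activation in cells after 6 hr of compound treatment at 37 C. The detection reagent was incubated for 60 min at room temperature, and compounds were scored as agonists.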
# [14] = qHTS assay for small molecule agonists of the antioxidant response element (ARE) signaling pathway measured by Nrf2-dependant transcriptional activity (AID 720636; active = well fitted curve in the direction sought with a large enough effect in the repeat runs; an effect the other way counts as inactive or inconclusive;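 note: HepG2 cells with an ARE-driven luciferase reporter; % of control where 0% means no effect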); settings: ARE-luc HepG2, Nrf2 luciferase reporter, 16 h; series mostly up to 92.4 µM
# Outline: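 Attachment 6 hr at 37 C, then compound versus DMSO vehicle for 16 hr in ARE-luc HepG2 cells (1% dialyzed FBS); luminescence recorded 30 min after ONE-Glo addition at room temperature.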
# [15] = qHTS assay for cell viability of HEK293 cells (AID 743288); settings: ATP luminescence (CellTiter-Glo), 18 h; max response: stronger effect = lower value; note: % is set by controls: 0 for no effect and ±100 for the full control effect; nearly all actives have a fitted effect of over 50% in size
# Outline: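 Viable-cell counts were inferred from luciferase-based ATP content in HEK293 cells seeded at 2,000/well, pre-incubated ≥5 h, then dosed with DMSO-solubilised compounds for 18 h at 37 C.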
# [16] = qHTS assay for cell viability of the p53RE-bla HCT-116 cell line (AID 743292); settings: p53RE-bla HCT-116 viability, ATP luminescence, 16 h; series mostly up to 95 µM; note: % is set by controls: 0 for no effect and ±100 for the full control effect; nearly all actives have a fitted effect of over 55% in size
# Outline: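 Compound-exposed HCT-116 (p53RE-bla) cells, 4,000 per well, were kept 16 h at 37 C following a 5 h preincubation. Cell number was estimated from total ATP by CellTiter-Glo luminescence read after 30 min at room temperature.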
# [17] = molecular target: Nuclear receptor subfamily 1 group I member 2 (Rattus norvegicus) (UniProt Q9R1A7); assay: qHTS assay for small molecule activators of the rat pregnane X receptor (rPXR) signaling pathway (AID 651751; call rule not given here; note: 0% is about no effect); settings: rPXR reporter cells, luciferase (One-Glo), 24 h
# Nuclear receptor subfamily 1 group I member 2 (Rattus norvegicus), sequence (Q9R1A7 whole entry, looked up): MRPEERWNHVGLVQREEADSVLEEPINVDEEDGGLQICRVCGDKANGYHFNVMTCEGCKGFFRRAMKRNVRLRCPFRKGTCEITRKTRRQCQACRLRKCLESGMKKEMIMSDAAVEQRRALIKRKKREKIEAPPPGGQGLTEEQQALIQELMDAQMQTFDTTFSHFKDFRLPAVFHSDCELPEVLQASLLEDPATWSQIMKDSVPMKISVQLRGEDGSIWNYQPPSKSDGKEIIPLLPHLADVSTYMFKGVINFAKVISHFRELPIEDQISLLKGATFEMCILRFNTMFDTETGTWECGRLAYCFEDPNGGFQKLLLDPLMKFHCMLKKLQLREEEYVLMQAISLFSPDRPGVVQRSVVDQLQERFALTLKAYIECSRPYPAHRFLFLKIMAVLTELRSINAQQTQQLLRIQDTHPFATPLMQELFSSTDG
# [18] = qHTS assay for small molecule activators of the human pregnane X receptor (PXR) signaling pathway (AID 720659; call rule not given here; note: 0% is about no effect); settings: DPX-2 HepG2 CYP3A4-luciferase, 24 h; series mostly up to 92.3 µM
# [19] = qHTS assay for small molecule agonists of the antioxidant response element (ARE) signaling pathway measured by Nrf2-dependant transcriptional activity - cell viability counter screen (AID 720653; active = well fitted curve in the direction sought with a large enough effect in the repeat runs; an effect the other way counts as inactive or inconclusive; note: % is set by controls: 0 for no effect and ±100 for the full control effect); settings: ARE-bla HepG2 viability, CellTiter-Glo ATP luminescence, 16 h; max response: stronger effect = lower value
# Outline: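 Cytotoxicity counter screen: intracellular ATP quantified by CellTiter-Glo luminescence in the same ARE-bla HepG2 plates, after 16 h compound exposure and a 2 h beta-lactamase substrate step.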
# [20] = molecular target: Thyroid hormone receptor beta (Homo sapiens) (UniProt P10828); assay: qHTS assay for small molecule agonists of thyroid hormone receptor beta signaling (AID 588545; calls by dose curve;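 note: 0% = DMSO only and 100% = 10 nM T3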); settings: TR-UAS-bla GripTite HEK 293, beta-lactamase ratio, agonist mode, 18 h; series mostly up to 76.7 µM
# Thyroid hormone receptor beta (Homo sapiens), sequence (P10828 whole entry, looked up): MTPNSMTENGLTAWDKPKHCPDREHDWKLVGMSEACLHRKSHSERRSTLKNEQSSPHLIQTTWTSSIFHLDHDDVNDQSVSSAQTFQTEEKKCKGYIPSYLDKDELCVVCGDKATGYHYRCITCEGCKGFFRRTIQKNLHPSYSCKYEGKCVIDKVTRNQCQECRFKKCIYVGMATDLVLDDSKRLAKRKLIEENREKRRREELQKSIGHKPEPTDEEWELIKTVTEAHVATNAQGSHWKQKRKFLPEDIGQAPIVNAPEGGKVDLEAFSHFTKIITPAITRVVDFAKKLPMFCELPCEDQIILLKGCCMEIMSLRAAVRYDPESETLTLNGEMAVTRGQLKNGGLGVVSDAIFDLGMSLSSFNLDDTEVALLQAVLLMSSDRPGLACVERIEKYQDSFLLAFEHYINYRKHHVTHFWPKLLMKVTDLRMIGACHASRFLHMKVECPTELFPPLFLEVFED
# Outline: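 Compounds were tested as agonists in TR-UAS-bla-GripTite HEK 293 cells. After 18 hrs at 37 C, CCF4 substrate was added and fluorescence read after 2 hrs at room temperature.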
smiles,measurement,setting,value
CCCCCCCC/C=C\CCCCCCCC(=O)OC,activation,[1],-1.79% (inactive)
same,Potency,[2],inactive
same,max response,[3],-11.5%
same,Potency,[4],inactive
same,outcome,[5],inactive
same,outcome,[6],inactive
same,max response,[7],-13.4%
same,Potency,[8],inactive
same,max response,[9],-9.12%
same,max response,[10],-0.729% (inactive)
same,activation,[11],1.64% (inactive)
same,activation,[12],-0.866% (inactive)
same,max response,[13],4.75% (inactive)
same,Potency,[14],inactive
same,max response,[15],-6.3% (inactive)
same,Potency,[16],inactive
same,max response,[17],0.29% (inactive)
same,outcome,[18],inactive
CCCCCCCCCCCCN,activation,[1],-4.12% (inactive)
same,Potency,[2],inactive
same,max response,[3],-18.4%
same,Potency,[4],inactive
same,outcome,[5],inactive
same,max response,[7],7.66%
same,Potency,[8],inactive
same,max response,[9],-2.37%
same,max response,[10],5.24% (inactive)
same,activation,[11],-7.19% (inactive)
same,activation,[12],-1.22% (inactive)
same,max response,[13],-0.939% (inactive)
same,Potency,[14],inactive
same,max response,[19],-1.6% (inactive)
same,max response,[15],-1.85% (inactive)
same,Potency,[16],inactive
same,max response,[17],0.146% (inactive)
same,outcome,[18],inactive
CCCCOCCOCCO,activation,[1],-5.88% (inactive)
same,Potency,[2],inactive
same,outcome,[5],inactive
same,outcome,[6],inactive
same,max response,[7],-10.9%
same,Potency,[8],inactive
same,Potency,[20],inactive
same,max response,[9],1.46%
same,max response,[10],-25.6% (inactive)
same,activation,[11],0.276% (inactive)
same,activation,[12],0.311% (inactive)
same,max response,[13],-0.568% (inactive)
same,Potency,[14],inactive
same,max response,[19],3.56% (inactive)
same,max response,[15],-12.6% (inactive)
same,Potency,[16],inactive
same,max response,[17],-2.42% (inactive)
same,outcome,[18],inactive
CCCCCCCC[Si](OCC)(OCC)OCC,activation,[1],-8.51% (inactive)
same,Potency,[2],inactive
same,max response,[3],2.69%
same,Potency,[4],inactive
same,outcome,[5],inactive
same,outcome,[6],inactive
same,Potency,[20],inactive
same,max response,[9],-6.97%
same,max response,[10],-6.63% (inactive)
same,activation,[11],1.43% (inactive)
same,activation,[12],0.203% (inactive)
same,max response,[13],0.0712% (inactive)
same,Potency,[14],inactive
same,max response,[19],5.53% (inactive)
same,max response,[15],0.144% (inactive)
same,Potency,[16],inactive
same,max response,[17],6.41% (inactive)
same,outcome,[18],inactive
C=CCCCCCCCCCC,activation,[1],-14.2% (inactive)
same,Potency,[2],inactive
same,max response,[3],-16.2%
same,Potency,[4],inactive
same,outcome,[5],inactive
same,max response,[7],-13.8%
same,Potency,[8],inactive
same,Potency,[20],inactive
same,max response,[9],-3.33%
same,max response,[10],2.09% (inactive)
same,activation,[11],-0.565% (inactive)
same,activation,[12],-1.31% (inactive)
same,max response,[13],-0.224% (inactive)
same,Potency,[14],inactive
same,max response,[19],-1.98% (inactive)
same,max response,[15],-2.08% (inactive)
same,max response,[17],-5.04% (inactive)
same,outcome,[18],inactive
CC(C)CCCCCCCCCCCCCCC(=O)O,activation,[1],-9.44% (inactive)
same,Potency,[2],inactive
same,max response,[3],7.35%
same,Potency,[4],inactive
same,outcome,[5],inactive
same,max response,[7],-6.99%
same,Potency,[8],inactive
same,Potency,[20],inactive
same,max response,[9],-12.3%
same,max response,[10],-25.1% (inactive)
same,activation,[11],1.15% (inactive)
same,activation,[12],-2.9% (inactive)
same,Potency,[13],39.8 µM (active)
same,Potency,[14],inactive
same,max response,[19],4.34% (inactive)
same,max response,[15],-0.822% (inactive)
same,Potency,[16],inactive
same,max response,[17],1.88% (inactive)
same,outcome,[18],inactive
